# Compound activity: PubChem, National Center for Advancing Translational Sciences (NCATS)
# An excerpt weighted towards active compounds, which were near 6.4% of everything screened.
# Gal4-VP16 FLuc – Gal4-VP16 reporter inhibition counter-screen. Potency, µM (doses to about 53.6 µM), inactives show top-dose activity, negative = inhibition, hits mostly inhibitors. hit rate 3.5% among 310,000. Drosophila S2 Gal4-VP16 UAS-luciferase, luminescence, 20 h;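 note: Gal4-VP16 expression switched on by copper sulfate through the metallothionein promoter; nearly all actives have a fitted effect of over 50% in size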
# Luc counter – Kinase-Glo luciferase inhibition (counter-screen) | Kinase-Glo luciferase, ATP luminescence, 8 min | Q27757 | hit rate 0.28% among 200,000 | Potency, µM (doses to about 38.3 µM), for the others: top-dose activity change, negative = inhibition, most hits filed as inhibitors; note: nearly all actives have a fitted effect of over 60% in size
#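 Kinase-Glo luciferase light output from ATP and luciferin was measured with 10 uM ATP, within the enzyme's linear range. Buffer: 50 mM imidazole pH 7.2, 50 mM KCl, 7 mM MgCl2, 0.01% Tween 20, 0.05% BSA; luminescence read after 8 min at ambient temperature.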
# RORgamma inh – ROR gamma (mouse) transcription inhibition. P51450. Drosophila S2 Gal4-RORgamma UAS-luciferase reporter, 20 h. Potency, µM (top dose mostly 53.6 µM), inactives show top-dose activity change, negative = inhibition, actives largely listed as inhibitors. hit rate 5.4% among 310,000; note: nearly all actives have a fitted effect of over 60% in size
# Target sequence (P51450 whole entry, looked up, the tested form may be a part): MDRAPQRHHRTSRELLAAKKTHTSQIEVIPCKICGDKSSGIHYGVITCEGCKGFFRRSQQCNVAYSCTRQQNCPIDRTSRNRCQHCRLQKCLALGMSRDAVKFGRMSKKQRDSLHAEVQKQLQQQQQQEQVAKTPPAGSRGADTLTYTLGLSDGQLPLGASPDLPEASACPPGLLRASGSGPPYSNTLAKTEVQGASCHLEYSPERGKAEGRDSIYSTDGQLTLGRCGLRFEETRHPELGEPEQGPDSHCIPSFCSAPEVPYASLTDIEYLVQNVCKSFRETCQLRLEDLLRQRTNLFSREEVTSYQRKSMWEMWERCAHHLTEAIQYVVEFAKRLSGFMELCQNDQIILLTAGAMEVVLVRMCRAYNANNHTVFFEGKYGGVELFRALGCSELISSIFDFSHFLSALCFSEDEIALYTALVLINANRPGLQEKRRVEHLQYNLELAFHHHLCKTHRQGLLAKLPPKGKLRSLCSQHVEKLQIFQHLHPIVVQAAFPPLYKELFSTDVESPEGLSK
#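 ROR gamma transcriptional activity was tracked as Gal4-UAS luciferase output in stably transfected Drosophila Schneider cells, with compound added 1 hr before 700 uM copper sulfate induction and a 20 hr ambient-temperature incubation.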
# * = called active by the depositor; ? = inconclusive; / = not tested or not shown; [ ] = remark or other dose. Calls come from the whole dose curve; as a rule, active = well fitted curve in the direction sought with a large enough effect; inconclusive = small, poorly fitted or top-dose-only effect, or another doubt; inactive = no such curve, though single readings can be large; an effect the other way counts as inactive or inconclusive. % is set by controls: 0 for no effect and ±100 for the full control effect; potency is the fitted concentration of half-maximal effect.
SMILES,Gal4-VP16 FLuc,Luc counter,RORgamma inh
Cc1ccc(NC2=C(Cl)C(=O)OC2OC(C)C)cc1 (stereo not given),-9%,-1%,-1%
CC(C)(C)c1ccccc1NC(=S)NC1CCCCC1,6.3µM*,1%,1.8µM*
C=CCNc1nc(Nc2ccccc2F)nc(OCC)n1,11%[10 µM],-2%,13µM*
O=C(/C=C/c1ccco1)NC(=S)Nc1cc(C(F)(F)F)ccc1N1CCOCC1,?,-1%,6.3µM*
N#C/C(=C\c1ccncc1)C(N)=O,-8%,4%,-29%
COc1cccc(-n2cc(CN(C)Cc3nc(Cc4cccc(F)c4)no3)cn2)c1,3%,5%,0%
O=C(NNC1=NCCN1Cc1ccccc1)c1cccc(C(F)(F)F)c1,11µM*,/,3.2µM*
Cc1ccc(CN(C)C(=O)C2CCC(=O)N(C3CCCCCC3)C2)cc1 (stereo not given),0%,/,31%
C[C@H](CCC(=O)O)[C@H]1CC[C@@H]2[C@H]3CC[C@H]4C[C@@H](O)CC[C@@]4(C)[C@H]3CC[C@]21C,4%[17 µM],-2%[17.1 µM],0%[16.9 µM]
O=C(c1ccc(=O)[nH]c1)N1CCN(S(=O)(=O)c2ccccc2)CC1,10%,/,6%
CCOC(=O)c1ccc(N2C(=O)C=CC2=O)cc1,7.1µM*,-5%,10%
CC(C)Oc1ccc(C(=O)Nc2nc3ccccc3[nH]2)cc1,2.8µM*,/,1.1µM*
CC(Sc1cccc[n+]1[O-])C(=O)Nc1cccc([N+](=O)[O-])c1 (stereo not given),-16%,4%,25%
COCCNC(=O)COc1ccc(C)cc1C(=O)c1cc(C#N)c(=O)n(C2CC2)c1,5%,-4%,29%
CCOC(=O)c1c(-c2ccc(C)o2)csc1NC(=S)NC(=O)N(C)C,2.2µM*,0%,0.79µM*
Cc1ccccc1N(C(=O)Cn1nnc(-c2ccc(F)cc2)n1)C(C(=O)NC(C)(C)C)c1ccncc1 (stereo not given),-12%,-1%,17%
COc1cc(NC(=O)CN(c2ccc(C)cc2)S(=O)(=O)c2c(C)noc2C)cc(OC)c1,?,/,30%
COc1cc2c(cc1OC)C(c1cc(C)ccc1C)CC(=O)N2 (stereo not given),7%,/,-3%
O=C(c1cc2cc([N+](=O)[O-])ccc2oc1=O)N1CCN(c2ncccn2)CC1,1%,-1%,20%
COc1cc(CCC(=O)N2CCN(c3cccc(C)c3C)CC2)cc(OC)c1OC,2%,/,32%
Cc1ccc(C(=O)Nc2ccon2)cc1S(=O)(=O)N1CCCCCC1,-2%,2%,13%
CCN(CC)C(=O)Oc1cc(=O)n2c3c(cccc13)CCC2,0%,-2%,43%
COc1cc(NC(=O)CCS(=O)(=O)c2ccc3c(c2)n(C)c(=O)c(=O)n3C)cc(OC)c1,-2%,/,-9%
COc1cc(/C=C/C(=O)N2C(=O)c3cccc(N)c3C2=O)cc(OC)c1OC,?,2%,-10%
CCC1=C2CC[C@H]3C(=O)N(CC)C(=O)[C@H]3[C@H]2[C@@]2(C)C(=O)N(CC(=O)OC)C(=O)N2C1=O,4%,-17%,-5%
SMILES,Gal4-VP16 FLuc,Luc counter,RORgamma inh
O=C(Nc1ccncc1)C1COc2ccccc2O1 (stereo not given),?,0%,9%
COc1ccccc1N1CCN(c2cc(=O)n(-c3ccc(Br)cc3)c(=O)[nH]2)CC1,-1%,-2%,-5%
CCN1CCN(C(=O)c2ccc3c(=O)n(CCc4ccccc4)c(=O)[nH]c3c2)CC1,-11%,/,35%
CCn1c(=S)[nH]c2cc(S(=O)(=O)N3CCCCC3)ccc21,?,2%,10µM*
Cn1cccc1CC(=O)NNC(=S)Nc1ccc(Cl)cc1Cl,?,0%,?
CC(C)(C)N1C(=O)[C@H]2[C@H]3[C@H](O)[C@H](O)C/C(=N/NC(=O)OCc4ccccc4)[C@H]3CC[C@@H]2C1=O,7%[10 µM],/,23%[10 µM]
O=C(CN1C(=O)c2ccccc2S1(=O)=O)c1ccccc1Cl,?,/,8.9µM*
Cc1cc(C(=O)N/N=C/c2cccn2C)n[nH]1,0%,-25%,15%
Cc1cccc(C)c1NC(=S)N(CCCN1CCN(C)CC1)Cc1cccs1,-2%,0%,10%
[O-][n+]1cccc2c(Br)cc(Br)c(O)c21,0.71µM*,-1%,0.56µM*
O=C(CCCn1c(=S)[nH]c2cc3c(cc2c1=O)OCO3)N1CCN(c2ccccc2)CC1,-3%,-1%,-40%
N#Cc1cccc(-c2nccc(-n3ccnc3)n2)c1,-19%,/,?
CN(C(=O)CSc1ncnc2sc(-c3ccccc3)cc12)C1CCS(=O)(=O)C1 (stereo not given),?,0%,11µM*
Oc1c(N=Nc2ccccc2)sc2ccccc12,?,/,-42%
C/C(=N\NC(=S)NCc1ccccc1)c1ccccc1,3.5µM*,-1%,3.5µM*
COc1ccc(-c2nn(-c3ccccc3)cc2/C=N/n2cnnc2)cc1OC,2%,1%,7%
COc1cccc(/C=C2\SC(=O)N(CCC(=O)N3CCC(C(=O)O)CC3)C2=O)c1,-20%,/,-44%
CCn1c(C)nc2cc(C(=O)NNC(=S)Nc3ccc(OC)cc3)ccc21,?,0%,-37%
CN(C)c1ccc(Nc2nc(N)c3ccccc3n2)cc1,3.5µM*,/,?
Cc1cccnc1NC(=S)NC(=O)c1oc2ccccc2c1C,6.3µM*,/,2µM*
COc1ccc(C(=O)/C=C/Nc2cc(C)ccn2)cc1,?,/,0.2µM*
CN1CCC(NC(=S)NC2CC2)CC1,12%,2%,13%
CCc1ccc(S(=O)(=O)NCCc2cn3cccc(C)c3n2)s1,-13%,10%,20%
CN(C)/C=N/c1c(C#N)cnn1-c1ccc(F)c(Cl)c1,1%,/,-22%
Cc1cccc(-n2ncc3c2CCCC3NC(=O)CCc2cccnc2)c1C (stereo not given),?,/,23%
SMILES,Gal4-VP16 FLuc,Luc counter,RORgamma inh
COc1ccc(C2NC(c3ccc(OC)cc3)C(c3ccccc3)C(=O)C2c2ccccc2)cc1 (stereo not given),7%,1%,-8%
O=C(NNc1cccc(Cl)n1)c1c(Cl)cccc1Cl,-6%,-1%,-17%
CCS(=O)(=O)N1CCN(c2ccc([N+](=O)[O-])c(NCC3CCCO3)c2)CC1 (stereo not given),0%,4%,8%
S=C(NCCC(c1ccccc1)c1ccccc1)Nc1ccc(Cl)cc1,?,-4%,7.9µM*
Cc1nc(S/C(=C\c2ccc(OCc3ccccc3Cl)cc2)C(=O)O)n[nH]1,?,-1%,1µM*
NC(=O)[C@H]1CC2(CC(c3cccc(NC(=O)COc4ccc(Cl)cc4)c3)=NO2)CN1C(=O)C(c1ccccc1)c1ccccc1 (stereo not given in full),4%,/,45%
Nc1ccc(-c2nc3ccccc3s2)cn1,-7%,/,-31%
CCOC(=O)c1c(C)[nH]c(C(=O)N/N=C\c2ccccc2Cl)c1C,?,-4%,8.9µM*
COc1cccc(C(=O)c2sc(NC(C)C)nc2N)c1,11µM*,1%,?
COc1ccc(/C(C)=N/OC/C(O)=C(\C#N)c2nc3ccccc3[nH]2)c(OC)c1,?,2%,20µM*
Cc1cc(C(C)(C)C)oc1C(=O)N(CC(=O)NC1CCCC1)c1c(C)cccc1C,-5%[0.365 µM],1%,-27%
